Among the data in the OligoGym collection are sensor-assay potency score (higher = more potent) values, retold here.
Note: reference of the scale not given here.

The target of one assay is CLEC9A. Description: pooled miR-30 sensor sort-seq; sequence = guide strand. Particulars: shRNA.
TAAACAATTCTCTTGACTGGTG came in with a sensor-assay potency score (higher = more potent) of -0.135.

TCACAAGACAGCATGCTCCTGA registered a sensor-assay potency score (higher = more potent) of 0.87.

TTTTCTTGCTGCTGCATCGCAA gave a sensor-assay potency score (higher = more potent) of -0.454.

TTGGATGAGTTTTTCTTGCTGC returned a sensor-assay potency score (higher = more potent) of 0.744.

The sequence TTAAACAATTCTCTTGACTGGT returned a sensor-assay potency score (higher = more potent) of -0.125.

TTAATCTTCCTCAAGCTGCCAG yielded a sensor-assay potency score (higher = more potent) of 0.401.

TTGGAAGACAGACATTTCTGGT registered a sensor-assay potency score (higher = more potent) of -0.439.

For the next assay, the target named is CLN3. The description is as above. Particulars: shRNA.
Turning to ATCGTGATGAGCTGTTGTGGGG, the sensor-assay potency score (higher = more potent) was -0.665.

Sequence CAGAGTTGCAGTCAAATCGTGA had a sensor-assay potency score (higher = more potent) of -1.16.

For AAGTAAACTACGACCAAGGGAA, the sensor-assay potency score (higher = more potent) was -0.0602.

Consider AAATCGTGATGAGCTGTTGTGG, for which the sensor-assay potency score (higher = more potent) is -0.817.

Regarding TACAGCATCTGGTACCAGCGGT, the sensor-assay potency score (higher = more potent) was -0.527.

AATCGTGATGAGCTGTTGTGGG registered a sensor-assay potency score (higher = more potent) of -0.0059.

In the case of AATCCCACTGACGAGAACCCGG, the sensor-assay potency score (higher = more potent) is -0.766.

For TGGTCCAACAGAGGGAGCCGGG, the sensor-assay potency score (higher = more potent) is -1.78.

TCAAATCGTGATGAGCTGTTGT came in with a sensor-assay potency score (higher = more potent) of 0.182.

In the case of AACAATTTGATGACGAGTGTGG, the sensor-assay potency score (higher = more potent) stood at 0.272.

Consider TTGCAGTCAAATCGTGATGAGC, for which the sensor-assay potency score (higher = more potent) is -1.19.

With AACACTGTCCACCTTTCCCGAA, the sensor-assay potency score (higher = more potent) was -1.44.

With TGACTCAGGGAAGTGTTCCAGA, the sensor-assay potency score (higher = more potent) was -0.693.

For the sequence TGAGCAACAAGAAATAGCTGGC, the sensor-assay potency score (higher = more potent) was 0.625.

TTTCCCGATGTCCTCTTGTGGC yielded a sensor-assay potency score (higher = more potent) of -1.44.

Turning to TAGAGACAGAGTTGCAGTCAAA, the sensor-assay potency score (higher = more potent) is -1.26.

On to TCTGCCAGCAGGAACACCAGGT, for which the sensor-assay potency score (higher = more potent) turned out to be 0.0628.

TTGTGGCTAAGGATGTCGTGGG returned a sensor-assay potency score (higher = more potent) of -0.303.

TTGTGGAAGGTGTTCACGTAGG registered a sensor-assay potency score (higher = more potent) of -0.371.

Regarding GTGAGCAACAAGAAATAGCTGG, the sensor-assay potency score (higher = more potent) was -0.754.

Consider TCGTGATGAGCTGTTGTGGGGG, for which the sensor-assay potency score (higher = more potent) was -0.528.

For TGGTACAGCATCTGGTACCAGC, the sensor-assay potency score (higher = more potent) is -1.94.

With AAGACCACACCACACAGGCTGG, the sensor-assay potency score (higher = more potent) is -1.35.

TTGAACACTGTCCACCTTTCCC displayed a sensor-assay potency score (higher = more potent) of -0.845.

The target in another assay is CLN5. The description is as above. Particulars: shRNA.
With TCTATGTTCTTGAACTCTGCTC, the sensor-assay potency score (higher = more potent) is 0.0222.

With TAGGTAAAAACCAATATTCAAA, the sensor-assay potency score (higher = more potent) is -1.15.

For TTTGGTTGAACATGTTTCCTGA, the sensor-assay potency score (higher = more potent) came out at 0.362.

TTAACTTTATGCACCAAGGAAG: the sensor-assay potency score (higher = more potent) is -0.963.

TAATATGCAGCAATTCTGCTGA displayed a sensor-assay potency score (higher = more potent) of 0.18.

Regarding TTTAACTTTATGCACCAAGGAA, the sensor-assay potency score (higher = more potent) is -0.689.

In the case of TTTCCTTCCAGTGAACATCATC, the sensor-assay potency score (higher = more potent) is -0.843.

For the sequence ATGTTCTTGAACTCTGCTCCAA, the sensor-assay potency score (higher = more potent) is -1.05.

TAGTTGGTTTCTATGTTCTTGA registered a sensor-assay potency score (higher = more potent) of -0.69.
